Assay outcomes (PubChem BioAssay)
Sampled rows, rich in hits. Any-hit rate of the full collection: about 3.4%.
Cardio protect – myocardial damage modulation in H9c2 cells; AID 588492; 360,000 tested, 0.63% active; H9c2 cardiomyocytes, H2O2 injury protection, ATPLite, 2 h; protection from H2O2 cell death, % at 20 µM;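 active means compounds giving at least 50% protection of heart cells from peroxide-induced death in the single-dose screen, raw or plate-pattern-corrected value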;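 further: 0% = DMSO wells with peroxide and 100% = DMSO wells without peroxide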
NR2F2 inh – blocks human COUP-TFII nuclear receptor; P24468; HEK293T NGFI-A luciferase reporter, luminescence; inhibition, % at 8.6 µM; 370,000 tested, 0.7% active;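 active means inhibition above a per-plate cutoff, mean inhibition of test wells between control levels plus 3 SD, cut at about 38% in these data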;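 further: cells cotransfected with COUP-TFII expression vector driving the NGFI-A reporter; 0% = median of COUP-TF2 test wells and 100% = reporter-only cells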
Target sequence (P24468 whole entry, looked up): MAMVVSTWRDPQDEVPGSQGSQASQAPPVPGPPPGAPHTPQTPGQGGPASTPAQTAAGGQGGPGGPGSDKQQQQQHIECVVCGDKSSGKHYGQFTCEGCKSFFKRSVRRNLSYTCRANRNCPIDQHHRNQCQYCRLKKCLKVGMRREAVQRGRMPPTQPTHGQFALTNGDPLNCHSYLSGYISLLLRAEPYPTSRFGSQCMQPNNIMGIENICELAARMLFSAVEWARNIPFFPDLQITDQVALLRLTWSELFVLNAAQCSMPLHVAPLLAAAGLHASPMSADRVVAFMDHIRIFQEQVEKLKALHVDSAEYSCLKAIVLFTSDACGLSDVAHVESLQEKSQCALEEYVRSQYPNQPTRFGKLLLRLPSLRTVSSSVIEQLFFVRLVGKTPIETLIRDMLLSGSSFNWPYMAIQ
SMARCA2 activ – increases SMARCA2 function in MMTV reporter cells | MG213 cells, MMTV-luciferase reporter, dexamethasone, overnight | 370,000 tested, 1% active | AID 652017 | activation, % at 9.1 µM; in the data active means activation above about 7.8%;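 further: 0% = vehicle wells and 100% = reference activator wells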
Gli-Sufu block – Gli-Sufu pathway antagonism | Sufu-KO-LIGHT fibroblasts, Gli luciferase reporter luminescence | inhibition, % at 5 µM | 340,000 tested, 0.74% active;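 active means inhibition above about 55%, limit read from the data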;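 further: 0% = DMSO-treated cells and 100% = wells with medium but no cells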
GAA850 FXN act – increases GAA850 frataxin promoter reporter activity; activation, % at 6 µM; AID 540364; 360,000 tested, 0.56% active; HEK293 lucGAA850 FXN promoter luciferase reporter, 24 h; percent of 10 µM SAHA response;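 active means activation above the average of all compounds screened plus 3 SD, cutoff fixed separately per campaign, cut at about 7.5% in these data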;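 further: 0% = DMSO wells and 100% = 10 µM SAHA wells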
GalR3 antagonist – blocks the human galanin receptor 3; O60755; HEK293 GalR3-CNG cAMP membrane potential fluorescence; galR3 body fused to GalR1 C-terminus; inhibition, % at 3 µM; 360,000 tested, 0.44% active; AID 651719;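 active means inhibition above the screen-wide average plus 3 SD, cut at about 13% in these data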;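 further: forskolin and galanin both at EC90 stimulate the cells; cAMP rise reported by CNG channel membrane potential dye signal; 0% = forskolin plus galanin with DMSO and 100% = forskolin alone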
Gli-Sufu confirm – Gli-SUFU antagonism confirmation, single concentration; shares compounds with Gli-Sufu block; Sufu-KO-LIGHT cells, Gli luciferase reporter, luminescence; inhibition, % at 5 µM; 2,500 tested, 40% active; AID 602428;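 active means mean inhibition at 5 µM reaching about 45%, limit read from the data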;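 further: plate controls were DMSO-treated cells for no effect and wells lacking cells for full effect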
Gli cytotox – cytotoxicity counter-screen for Gli-SUFU antagonists. AID 651994. Sufu-KO-LIGHT cells cytotoxicity, ATP luminescence. cytotoxicity, % at 5 µM. 2,500 tested, 32% active. shares compounds with Gli-Sufu block;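 active means mean cytotoxicity at 5 µM above about 25%, limit read from the data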;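 further: cells exposed to compound overnight for roughly 16 to 18 hours; plate controls were DMSO wells with cells for no effect and medium without cells for full effect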
Wnt3a counter – inhibits Wnt3a reporter, counter-screen for Gli-SUFU antagonists | shares compounds with Gli-Sufu block | Wnt-LIGHT cells, Wnt3a-driven luciferase reporter, luminescence | inhibition, % at 6.25 µM | 2,500 tested, 20% active | AID 651995;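 active means mean inhibition above about 25%, limit read from the data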
* = called active by the depositor.

For c1ccc(-c2nc(-c3ccccn3)no2)cc1 the results were Cardio protect -21, NR2F2 inh -2, SMARCA2 activ -2, Gli-Sufu block 13, GAA850 FXN act -5 and GalR3 antagonist -3.
Screening Cc1cnn2c(C3CC3)ccnc12 returned Cardio protect 6, NR2F2 inh 19, SMARCA2 activ -2, Gli-Sufu block 58*, GAA850 FXN act -1, GalR3 antagonist 5, Gli-Sufu confirm 12, Gli cytotox 19 and Wnt3a counter -8.
Screening CC(C(=O)N1CCc2ccccc2C1)N(c1ccccc1)S(C)(=O)=O (centres undefined) returned Cardio protect 9, NR2F2 inh 2, SMARCA2 activ -3, Gli-Sufu block 8, GAA850 FXN act 0 and GalR3 antagonist -10.
`CCOc1ccc(/C=C2\SC(=S)N(CCC(=O)N(CCO)c3ccccc3)C2=O)cc1` gave Cardio protect -8, NR2F2 inh 3, SMARCA2 activ -7, Gli-Sufu block 51, GAA850 FXN act -4, GalR3 antagonist -12, Gli-Sufu confirm 18, Gli cytotox 23 and Wnt3a counter -11.
For CCN(Cc1ccccc1)Cc1ccc(OCc2ccccc2)cc1 the results were Cardio protect -15, NR2F2 inh -9, SMARCA2 activ 1, Gli-Sufu block 59*, GAA850 FXN act 1, GalR3 antagonist -7, Gli-Sufu confirm 2, Gli cytotox 20 and Wnt3a counter -17.
`N#C/C(=C/c1ccc(F)cc1)S(=O)(=O)c1ccccc1` gave Cardio protect -1, NR2F2 inh -13, SMARCA2 activ -3, Gli-Sufu block 0, GAA850 FXN act 0 and GalR3 antagonist -6.
Screening Cc1ccc(S(=O)(=O)N(C)C[C@@H]2Oc3ccc(NC(=O)Cn4cnnn4)cc3C(=O)N([C@@H](C)CO)C[C@H]2C)cc1 returned Cardio protect 5, NR2F2 inh -6, SMARCA2 activ 1, Gli-Sufu block -18, GAA850 FXN act 1 and GalR3 antagonist -4.
`COc1cccc(O)c1CN1CCC(C(=O)Nc2ccc(Oc3cccnc3)cc2)CC1` gave Cardio protect -6, NR2F2 inh 32, SMARCA2 activ -4, Gli-Sufu block 51, GAA850 FXN act -4, GalR3 antagonist -7, Gli-Sufu confirm 35, Gli cytotox 5 and Wnt3a counter 4.
Screening COC(=O)CNc1nc(Cl)nc(Nc2ccc(Cl)cc2)n1 returned Cardio protect -1, NR2F2 inh -8, SMARCA2 activ 0, Gli-Sufu block 9, GAA850 FXN act 1 and GalR3 antagonist -5.
Screening CCOC(=O)N1CCN(C(=O)CS(=O)(=O)Cc2nc(-c3ccccc3F)oc2C)CC1 returned Cardio protect 4, NR2F2 inh 11, SMARCA2 activ -1, Gli-Sufu block 57*, GAA850 FXN act 1, GalR3 antagonist -1, Gli-Sufu confirm 24, Gli cytotox 28* and Wnt3a counter -6.
`COc1ccc(Nc2ncc(C(=O)N3CCN(Cc4ccccc4)CC3)c3ccccc23)cc1` gave Cardio protect 10, NR2F2 inh 30, SMARCA2 activ -8, Gli-Sufu block 99*, GAA850 FXN act -4, GalR3 antagonist -7, Gli-Sufu confirm 29, Gli cytotox 6 and Wnt3a counter -90.
COc1cc(/C=C2/C(=O)NN(c3ccc(Cl)cc3)C2=O)cc(Br)c1O was read as Cardio protect 4, NR2F2 inh 21, SMARCA2 activ -1, Gli-Sufu block 5, GAA850 FXN act -1 and GalR3 antagonist -5.
For CC(C)NCC(O)COC1CCC(C(C)(C)C)CC1 (centres undefined) the results were Cardio protect 4, NR2F2 inh 5, SMARCA2 activ 0, Gli-Sufu block 70*, GAA850 FXN act 1, GalR3 antagonist -3, Gli-Sufu confirm 15, Gli cytotox 6 and Wnt3a counter -27.
CCOC(=O)C(NCc1ccccn1)(NC(=O)c1cccnc1)C(F)(F)F (centres undefined) was read as Cardio protect 15, NR2F2 inh 22, SMARCA2 activ 2, Gli-Sufu block 96*, GAA850 FXN act 3, GalR3 antagonist -4, Gli-Sufu confirm 12, Gli cytotox 5 and Wnt3a counter -3.
For Cc1c(N)cc(C(=O)N2CCOCC2)cc1[N+](=O)[O-] the results were Cardio protect 2, NR2F2 inh 1, SMARCA2 activ -1, Gli-Sufu block 93*, GAA850 FXN act 0, GalR3 antagonist -10, Gli-Sufu confirm 16, Gli cytotox -12 and Wnt3a counter 14.
For CCOCCOc1cccc(C(=O)NC(C)c2ccc3ccccc3c2)c1 (centres undefined) the results were Cardio protect 3, NR2F2 inh 13, SMARCA2 activ -4, GAA850 FXN act 0 and GalR3 antagonist -9.
Screening O=C(N[C@@H]1C/C=C\C[C@@H](CC(=O)N(CCO)Cc2ccccc2)C(=O)NCCOC1=O)OCC1c2ccccc2-c2ccccc21 returned Cardio protect -4, Gli-Sufu block 52, GAA850 FXN act 1, Gli-Sufu confirm 48*, Gli cytotox 22 and Wnt3a counter -30.
`O=C(CCc1nc2ccccc2c(=O)[nH]1)OCc1ccc(-c2ccccc2)cc1` gave Cardio protect 27, NR2F2 inh -9, SMARCA2 activ -1, Gli-Sufu block 96*, GAA850 FXN act 2, GalR3 antagonist -1, Gli-Sufu confirm 21, Gli cytotox 4 and Wnt3a counter -36.
O=C(Cn1c(NCCO)nc2ccccc21)Nc1cccc(S(=O)(=O)N2CCCC2)c1 was read as Cardio protect -4, NR2F2 inh 14, SMARCA2 activ -3, Gli-Sufu block 0, GAA850 FXN act -2 and GalR3 antagonist 0.
Screening Cc1ccnc(NC(=S)N2CC3CN(c4cccc(C(F)(F)F)c4)CC3C2)c1 (centres undefined) returned NR2F2 inh 12.
`CCC1Sc2ccc(S(=O)(=O)CCC(=O)Nc3ccccc3Cl)cc2NC1=O` (centres undefined) gave Cardio protect -2, NR2F2 inh 1, SMARCA2 activ -2, Gli-Sufu block 51, GAA850 FXN act 0, GalR3 antagonist -6, Gli-Sufu confirm 12, Gli cytotox 23 and Wnt3a counter 17.
Screening Cn1cccc1CC(=O)NN=Cc1cccc(F)c1 returned NR2F2 inh 9 and SMARCA2 activ -3.
`Oc1ccc(-c2cn3ccccc3n2)cc1` gave Cardio protect -24, NR2F2 inh -46, SMARCA2 activ 6, Gli-Sufu block -51, GAA850 FXN act 2 and GalR3 antagonist -4.
CCC(CO)Oc1cc(NCc2ccc(C(C)(C)C)cc2)c2ncn(C(C)C)c2c1 (centres undefined) was read as Cardio protect -21, NR2F2 inh -8, SMARCA2 activ -1, Gli-Sufu block 58*, GAA850 FXN act -1, GalR3 antagonist -5, Gli-Sufu confirm 48*, Gli cytotox 18 and Wnt3a counter 30*.
